Assay results taken from PubChem BioAssay (NCI).
Compounds without any hit were thinned out: in the full panel of roughly 83,000, 20% have a hit.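 Results are percent growth after 48 hours of single-concentration exposure. 100 means growth as in untreated cells, lower positive values show inhibition; negative values down to -100 show cell death.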 Calls of active or inactive are those of the source. How the source made its calls: active means growth percent below 10; inactive means the rest.

These molecules were tested on OVCAR-8 ovarian (assay: NCI-60 one-dose screen, 48 h (100 = growth as untreated, 0 = no growth, -100 = all killed)). Conditions: 10 µM unless noted.

| Compound | growth |
| --- | --- |
| Nc1nc(SCc2cccc([N+](=O)[O-])c2)c2[nH]cnc2n1 | 96.5% (inactive) |
| N/C(=N\c1nc2ccccc2[nH]1)NC(=O)Cc1cccc2ccccc12 | 27.5% (inactive) |
| O=C1NC(=O)c2cc([N+](=O)[O-])cc3cccc1c23 | 85.4% (inactive) |
| COc1ccc(C2CC(c3cc(OC)c(OC)c(OC)c3)=NN2C(C)=O)cc1OCC(=O)Nc1nc2ccc(C(F)(F)F)cc2s1 (centres undefined) | 62.3% (inactive) |
| O=C(N/N=C/c1ccc([N+](=O)[O-])cc1)c1ccc(Br)o1 | 71.8% (inactive) |
| O=C(NCc1ccccc1)C(Cl)Cl | 101% (inactive) |
| COc1cc2c(c(OC)c1OC)-c1ccc(NNC(N)=S)c(=O)cc1[C@@H](NC(C)=O)CC2 | 6.26% (active) |
| CC(C)OC(=O)Nc1cc(F)c(F)cc1F | 100% (inactive) |
| Nc1cc(C(=O)O)[nH]c(=S)n1 | 101% (inactive) |
| COc1ccc(OC)c(NC=O)c1 | 104% (inactive) |
| ClC1=C(Cl)C(Cl)=C(Cl)C1=Cc1ccccc1 | -18.9% (active) |
| O=C(O)c1cc([N+](=O)[O-])ccc1Br | 101% (inactive) |
| COC(=O)c1cc2c(=O)[nH]cc3c2c(n1)CCC3 | 105% (inactive) |
| CCN=C1C=CC(=C(c2ccc(N(CC)CC)cc2)c2ccc(N(CC)CC)cc2)c2ccccc21 | -52.7% (active) |
| O=c1[nH]c(CN2CCN(c3cccc(Cl)c3)CC2)nc2cc(Cl)ccc12 | 46.2% (inactive) |
| c1ccc2c(c1)CN(CCCN1CCOCC1)C2 | 102% (inactive) |
| Nc1cc(NN=C(c2ccc(O)cc2)c2ccc(O)cc2)c([N+](=O)[O-])cc1[N+](=O)[O-] | -75.8% (active) |
| O=c1cc(-c2ccccc2)oc2c(O)c(O)ccc12 | 52.8% (inactive) |
| COc1c(C(C)=O)c(OCCCCOc2c(C(C)=O)c(OC)c3ccoc3c2OC)c(OC)c2occc12 | 45.3% (inactive) |

| Compound | growth |
| --- | --- |
| CNc1cc(C(=O)O)nc(NC)n1 | 101% (inactive) |
| O=[N+]([O-])c1cc([N+](=O)[O-])c(NN=C(c2ccc(O)cc2)c2ccc(O)cc2)cc1Cl | -76.6% (active) |
| NC(=O)c1c(NC(=O)COC(=O)Cc2ccccc2F)sc2c1CCC2 | 39.4% (inactive) |
| CCCCOC(=O)c1c(C)[nH]c(/C=C2\N=C(c3ccc[nH]3)C=C2OC)c1C | 7.7% (active) |
| CC(C)[N+](C)(C)CC(O)COc1cccc2ccccc12 (centres undefined) | 98.4% (inactive) |
| CCCCCCCCCCCCNC(=S)N/N=C/c1ccccc1O | 77.9% (inactive) |
| COCc1nc2ccccc2[nH]1 | 102% (inactive) |
| CCCCCCCCCCCCCCNC(=O)Nc1ccc(Cl)c(Cl)c1 | 30.5% (inactive) |
| CCN(CC)CCSC(=O)C(O)(c1ccccc1)C1CCCC1 (centres undefined) | 97.8% (inactive) |
| C=C1C(=O)O[C@H]2[C@H]1CC/C(COC(=O)NCc1ccc(Cn3c(=O)sn(-c4ccc(Cl)cc4)c3=O)cc1)=C\CC[C@@]1(C)O[C@@H]21 | 84% (inactive) |
| CCOC(=O)c1c[nH]c2cc(OCC3CC3)c(OCC3CC3)cc2c1=O | 99.5% (inactive) |
| Cc1cc(NN=C(c2ccc(O)cc2)c2ccc(O)cc2)c([N+](=O)[O-])cc1[N+](=O)[O-] | 0.819% (active) |
| Nc1nnc(CSc2nnc3n(Cc4ccccc4)c(=O)c4c5c(sc4n23)CCCC5)s1 | 98.7% (inactive) |
| N#Cc1c(Cl)nc(SCC2CO2)nc1-c1ccccc1 (centres undefined) | 51.6% (inactive) |
| O=C(C[n+]1ccn(CC(OCc2ccc(Cl)cc2Cl)c2ccc(Cl)cc2Cl)c1)c1ccc(F)cc1 (centres undefined) | -90.5% (active) |
| O=C(O)CSCc1nnc2n(Cc3ccccc3)c(=O)c3c4c(sc3n12)CCCC4 | 92.6% (inactive) |
| COc1ccc(OC)c([N+](=O)[O-])c1C(=O)CNC(C)=O | 99.5% (inactive) |
| COc1ccc2c3ccnc(C(F)(F)F)c3n(CCCCN)c2c1 | 46.1% (inactive) |

These molecules were tested on OVCAR-5 ovarian in the same assay as above. Conditions: 10 µM unless noted.

| Compound | growth |
| --- | --- |
| Nc1nc(SCc2cccc([N+](=O)[O-])c2)c2[nH]cnc2n1 | 101% (inactive) |
| N/C(=N\c1nc2ccccc2[nH]1)NC(=O)Cc1cccc2ccccc12 | 88.6% (inactive) |
| O=C1NC(=O)c2cc([N+](=O)[O-])cc3cccc1c23 | 109% (inactive) |
| COc1ccc(C2CC(c3cc(OC)c(OC)c(OC)c3)=NN2C(C)=O)cc1OCC(=O)Nc1nc2ccc(C(F)(F)F)cc2s1 (centres undefined) | 117% (inactive) |
| O=C(N/N=C/c1ccc([N+](=O)[O-])cc1)c1ccc(Br)o1 | 104% (inactive) |
| O=C(NCc1ccccc1)C(Cl)Cl | 91.7% (inactive) |
| COc1cc2c(c(OC)c1OC)-c1ccc(NNC(N)=S)c(=O)cc1[C@@H](NC(C)=O)CC2 | 31.5% (inactive) |
| CC(C)OC(=O)Nc1cc(F)c(F)cc1F | 93.5% (inactive) |
| Nc1cc(C(=O)O)[nH]c(=S)n1 | 96.1% (inactive) |
| COc1ccc(OC)c(NC=O)c1 | 108% (inactive) |
| ClC1=C(Cl)C(Cl)=C(Cl)C1=Cc1ccccc1 | -60.9% (active) |
| O=C(O)c1cc([N+](=O)[O-])ccc1Br | 90.8% (inactive) |
| COC(=O)c1cc2c(=O)[nH]cc3c2c(n1)CCC3 | 99.8% (inactive) |
| CCN=C1C=CC(=C(c2ccc(N(CC)CC)cc2)c2ccc(N(CC)CC)cc2)c2ccccc21 | -40.1% (active) |
| O=c1[nH]c(CN2CCN(c3cccc(Cl)c3)CC2)nc2cc(Cl)ccc12 | 85.3% (inactive) |
| c1ccc2c(c1)CN(CCCN1CCOCC1)C2 | 99.1% (inactive) |
| Nc1cc(NN=C(c2ccc(O)cc2)c2ccc(O)cc2)c([N+](=O)[O-])cc1[N+](=O)[O-] | -50.9% (active) |
| O=c1cc(-c2ccccc2)oc2c(O)c(O)ccc12 | 62.9% (inactive) |
| COc1c(C(C)=O)c(OCCCCOc2c(C(C)=O)c(OC)c3ccoc3c2OC)c(OC)c2occc12 | 120% (inactive) |

| Compound | growth |
| --- | --- |
| CNc1cc(C(=O)O)nc(NC)n1 | 92.1% (inactive) |
| O=[N+]([O-])c1cc([N+](=O)[O-])c(NN=C(c2ccc(O)cc2)c2ccc(O)cc2)cc1Cl | 78.1% (inactive) |
| NC(=O)c1c(NC(=O)COC(=O)Cc2ccccc2F)sc2c1CCC2 | 111% (inactive) |
| CCCCOC(=O)c1c(C)[nH]c(/C=C2\N=C(c3ccc[nH]3)C=C2OC)c1C | 11% (inactive) |
| CC(C)[N+](C)(C)CC(O)COc1cccc2ccccc12 (centres undefined) | 94.6% (inactive) |
| CCCCCCCCCCCCNC(=S)N/N=C/c1ccccc1O | 99.1% (inactive) |
| COCc1nc2ccccc2[nH]1 | 99.8% (inactive) |
| CCCCCCCCCCCCCCNC(=O)Nc1ccc(Cl)c(Cl)c1 | 64.8% (inactive) |
| CCN(CC)CCSC(=O)C(O)(c1ccccc1)C1CCCC1 (centres undefined) | 94.6% (inactive) |
| C=C1C(=O)O[C@H]2[C@H]1CC/C(COC(=O)NCc1ccc(Cn3c(=O)sn(-c4ccc(Cl)cc4)c3=O)cc1)=C\CC[C@@]1(C)O[C@@H]21 | 93.2% (inactive) |
| CCOC(=O)c1c[nH]c2cc(OCC3CC3)c(OCC3CC3)cc2c1=O | 102% (inactive) |
| Cc1cc(NN=C(c2ccc(O)cc2)c2ccc(O)cc2)c([N+](=O)[O-])cc1[N+](=O)[O-] | 90.1% (inactive) |
| Nc1nnc(CSc2nnc3n(Cc4ccccc4)c(=O)c4c5c(sc4n23)CCCC5)s1 | 103% (inactive) |
| N#Cc1c(Cl)nc(SCC2CO2)nc1-c1ccccc1 (centres undefined) | 101% (inactive) |
| O=C(C[n+]1ccn(CC(OCc2ccc(Cl)cc2Cl)c2ccc(Cl)cc2Cl)c1)c1ccc(F)cc1 (centres undefined) | -93.4% (active) |
| O=C(O)CSCc1nnc2n(Cc3ccccc3)c(=O)c3c4c(sc3n12)CCCC4 | 94.1% (inactive) |
| COc1ccc(OC)c([N+](=O)[O-])c1C(=O)CNC(C)=O | 99.9% (inactive) |
| COc1ccc2c3ccnc(C(F)(F)F)c3n(CCCCN)c2c1 | 54.8% (inactive) |
